Data taken from PubChem BioAssay (NCATS).
Inconclusive results are not listed. Entries that show only a call come without a potency. The source made the active and inactive calls. The call rests on the fitted dose curve; in most records, active means well fitted inhibition curve with a large enough effect; inconclusive means small, poorly fitted or top-dose-only effect; inactive means flat fitted curve, though single readings scatter.

Assays:
[1] = target: Lysine-specific demethylase 5B (Homo sapiens) (UniProt Q9UGL1); assay: Optimization screen for KDM5B Histone Demethylases FDH coupled qHTS against the LOPAC library (AID 1347166)
Sequence of Lysine-specific demethylase 5B (Homo sapiens) (Q9UGL1 whole entry, looked up): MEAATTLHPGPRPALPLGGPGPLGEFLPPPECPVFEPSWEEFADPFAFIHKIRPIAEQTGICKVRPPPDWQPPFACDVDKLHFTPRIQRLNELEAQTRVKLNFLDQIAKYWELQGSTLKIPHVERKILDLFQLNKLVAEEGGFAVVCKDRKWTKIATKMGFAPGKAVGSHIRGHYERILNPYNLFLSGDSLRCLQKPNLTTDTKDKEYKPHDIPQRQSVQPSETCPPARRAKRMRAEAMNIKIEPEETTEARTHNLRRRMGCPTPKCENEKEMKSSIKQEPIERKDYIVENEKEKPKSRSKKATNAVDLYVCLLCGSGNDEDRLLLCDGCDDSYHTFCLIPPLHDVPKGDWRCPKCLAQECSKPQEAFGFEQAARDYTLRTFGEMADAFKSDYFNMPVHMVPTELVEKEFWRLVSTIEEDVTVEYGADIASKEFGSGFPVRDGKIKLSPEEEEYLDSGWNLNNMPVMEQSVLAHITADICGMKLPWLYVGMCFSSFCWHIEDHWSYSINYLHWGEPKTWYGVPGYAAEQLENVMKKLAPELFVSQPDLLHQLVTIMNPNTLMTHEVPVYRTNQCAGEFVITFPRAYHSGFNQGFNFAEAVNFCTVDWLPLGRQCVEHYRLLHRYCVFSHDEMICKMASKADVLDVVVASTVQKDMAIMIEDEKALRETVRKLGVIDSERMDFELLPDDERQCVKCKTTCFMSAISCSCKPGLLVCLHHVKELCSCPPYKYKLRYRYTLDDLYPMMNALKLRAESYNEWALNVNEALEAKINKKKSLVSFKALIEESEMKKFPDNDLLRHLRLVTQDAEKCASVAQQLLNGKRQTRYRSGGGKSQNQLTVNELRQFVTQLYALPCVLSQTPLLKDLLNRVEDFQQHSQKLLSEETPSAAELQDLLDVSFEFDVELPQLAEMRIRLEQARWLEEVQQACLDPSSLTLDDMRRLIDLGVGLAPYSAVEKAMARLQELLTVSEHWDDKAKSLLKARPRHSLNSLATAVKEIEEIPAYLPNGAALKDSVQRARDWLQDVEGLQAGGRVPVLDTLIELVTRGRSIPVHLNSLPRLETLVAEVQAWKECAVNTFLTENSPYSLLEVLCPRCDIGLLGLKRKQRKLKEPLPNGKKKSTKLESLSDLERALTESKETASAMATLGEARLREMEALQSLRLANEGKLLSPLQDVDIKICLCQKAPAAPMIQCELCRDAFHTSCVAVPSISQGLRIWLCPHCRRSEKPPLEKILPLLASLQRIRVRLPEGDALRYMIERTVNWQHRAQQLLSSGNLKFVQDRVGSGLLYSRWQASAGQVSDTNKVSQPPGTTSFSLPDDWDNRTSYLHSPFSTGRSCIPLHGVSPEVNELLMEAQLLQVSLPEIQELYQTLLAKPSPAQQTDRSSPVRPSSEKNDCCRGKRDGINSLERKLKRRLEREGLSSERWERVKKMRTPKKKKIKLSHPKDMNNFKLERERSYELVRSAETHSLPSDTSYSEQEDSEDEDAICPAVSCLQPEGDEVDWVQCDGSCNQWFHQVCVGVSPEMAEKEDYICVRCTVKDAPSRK
Outline: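 KDM5BDeltaAP (200nM final) in 50mM HEPES pH 7.5, 0.01% Tween-20 was preincubated with compound for 10 min at room temperature. A substrate mix of 12.5uM H3K4Me3, 25uM a-ketoglutarate, ascorbate, Fe2+, NAD+ and formaldehyde dehydrogenase was then added. NADH fluorescence (340/450 nm) was read initially and after 30 min.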

[2] = test system: Zika virus NS2B-NS3 protease; assay: Primary screen GU AMC qHTS for Zika virus inhibitors (AID 1347154); further: nearly all actives have a fitted effect of over 70% in size
Outline: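 Fluorogenic AMC-substrate cleavage by noncovalent NS2B-NS3 protease complex (25 nM, pH 8.0 Tris buffer with Tween 20) followed for 15 minutes at room temperature (~20% conversion). Percent inhibition from ex340/em450 signal change, fitted by 4-parameter Hill equation.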

Row | SMILES | outcome [1] | Potency [2]
1 | NC(=O)CN1CC(O)CC1=O (configuration not stated) | inactive | –
2 | C[C@]12CCC3C(CC[C@H]4C[C@H](O)CC[C@]34C)C1CC[C@@H]2C(=O)CO (some centres not stated) | inactive | –
3 | CNCCc1c[nH]c2ccc(O)cc12 | inactive | –
4 | NC1CC1c1ccccc1 (configuration not stated) | inactive | inactive
5 | Cn1cnc(CCN)c1 | inactive | –
6 | c1ccc2sc(C3(N4CCCCC4)CCCCC3)cc2c1 | inactive | inactive
7 | CC(C)NC(C)Cc1ccc(I)cc1 (configuration not stated) | inactive | –
8 | C[N+]1(C)C2CCC1CC(OC(=O)C(CO)c1ccccc1)C2 (configuration not stated) | inactive | –
9 | C#CCOC(=O)C1=CCCN(C)C1 | inactive | inactive
10 | CCCN1CCO[C@@H]2c3cc(O)ccc3OC[C@H]21 | inactive | inactive
11 | C[C@@H](N)Cc1cnc[nH]1 | inactive | inactive
12 | O=C(O)Cc1cnc[nH]1 | inactive | inactive
13 | C[C@]12N[C@H](Cc3ccccc31)c1ccccc12 | inactive | –
14 | C=CCN1CC[C@]23CCCCC2[C@H]1Cc1ccc(O)cc13 (some centres not stated) | inactive | –
15 | CN[C@@H]1C[C@@H](c2ccc(Cl)c(Cl)c2)c2ccccc21 | inactive | –
16 | COc1cc(C(O)CN)ccc1O (configuration not stated) | inactive | –
